Screening data deposited in PubChem by several laboratories.
A selection: hits, their analogues and other compounds. The true share with any hit is near 4.2%.
GDH-TPI inh: GDH-TPI coupled enzyme inhibition counter-screen; GDH-TPI coupled enzyme counterscreen, NADH absorbance; 1.2% of 360,000 active; inhibition, % at 4.8 µM; in the data active = inhibition above about 30%
PrPC TRFRET: inhibitors of human cell surface prion protein PrPC; TR-FRET read-out; inhibition, % at 13.8 µM; 0.43% of 370,000 active; AID 720596; in the data active = inhibition above about 24%
BJeLR lethal: kills HRASV12-expressing BJeLR cells | AID 1554 | BJeLR (HRASV12) viability, CellTiter-Glo ATP luminescence, 48 h | 0.17% of 300,000 active | inhibition, % (no concentration beside the values); in the data active = inhibition above about 50%
FBA Mtb inh: Mtb fructose-bisphosphate aldolase inhibition; P9WQA3; purified M. tuberculosis FBA, fluorescence read-out; 2.3% of 360,000 active; inhibition, % at 1 µM; in the data active = inhibition above about 27%
Target sequence (P9WQA3 whole entry, looked up): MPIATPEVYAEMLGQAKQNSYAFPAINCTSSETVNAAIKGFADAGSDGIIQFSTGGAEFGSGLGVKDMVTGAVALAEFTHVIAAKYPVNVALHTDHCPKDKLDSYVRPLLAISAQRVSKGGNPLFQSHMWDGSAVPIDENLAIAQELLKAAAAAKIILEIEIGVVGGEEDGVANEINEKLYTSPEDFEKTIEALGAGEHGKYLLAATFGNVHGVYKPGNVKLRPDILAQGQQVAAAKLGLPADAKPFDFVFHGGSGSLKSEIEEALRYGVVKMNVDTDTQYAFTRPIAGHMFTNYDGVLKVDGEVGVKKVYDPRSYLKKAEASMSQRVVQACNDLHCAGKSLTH
RecA splice inh: Mtb RecA intein splicing inhibition; AID 2221; 0.75% of 290,000 active; inhibition, % (concentration not given with the values); P9WHJ3; cell-free RecA intein splicing, fluorescence; in the data active = inhibition above about 30%
GFP chromo cs: counter-screen GFP chromophore formation inhibition. cell-free GFP chromophore formation, fluorescence. AID 434968. shares compounds with RecA splice inh. EC50, µM. 83% of 2,100 active; call rule not given here
Of the large screens only hits and unclear results are named; the others gave an inactive call (follow-up assays come after a bar, where shown).

N#CC1=C(N)Oc2n[nH]c(-c3cccs3)c2C1c1cccnc1 (stereo not given)	RecA splice inh 69 | GFP chromo cs inactive
O=[N+]([O-])c1ccc2nc(Cl)nc(-c3ccccc3)c2c1	RecA splice inh 47 | GFP chromo cs inactive
Cc1nnc(Sc2nc3ccccc3o2)c2ccccc12	RecA splice inh 50 | GFP chromo cs 28
O=C(Nc1ccc(/C=C/c2nc3ccccc3o2)cc1)c1c(F)cccc1F	none
O=c1c(Cl)c(Cl)cnn1Cc1ccccc1Cl	RecA splice inh 38.2 (no result: GDH-TPI inh, FBA Mtb inh) | GFP chromo cs 20.1
COC(=O)[C@]12C[C@H](CC(=O)N3CCN(C(=O)c4ccco4)CC3)C(=O)N(Cc3ccc4c(c3)OCO4)C1=C[C@H](C(C)C)O[C@@H]2C1CC1	none (no result: GDH-TPI inh, BJeLR lethal, FBA Mtb inh, RecA splice inh)
CN(C)CCNc1nc(-c2ccccc2CO)c2sccc2n1	none (no result: BJeLR lethal, RecA splice inh)
Cc1[nH][nH]c(=O)c1C(c1ccc(-c2ccc(F)cc2)o1)c1c(C)[nH][nH]c1=O	RecA splice inh 97 | GFP chromo cs 0.58
CN1CCN(c2ccc(-c3ccc4ccccc4n3)cc2)CC1	none
COc1ccc2sc(N(CCN(C)C)C(=O)/C=C/c3cccs3)nc2c1	none
CS(=O)(=O)c1nc(-c2ccccc2)cc(C(F)(F)F)n1	PrPC TRFRET 29, RecA splice inh 66 | GFP chromo cs 13
COc1cc(C(=O)Nc2cccc(-c3cn4cccnc4n3)c2)cc(OC)c1OC	FBA Mtb inh active
NS(=O)(=O)c1ccc(Sc2nc3ccccc3s2)c([N+](=O)[O-])c1	none
C/C(=N\N=C(/N)SC1CC(=O)N(c2ccccc2)C1=O)c1cccs1 (stereo not given)	GDH-TPI inh 41.2
CCC(=O)OCCNc1cc(Sc2nccn2C)c2nonc2c1[N+](=O)[O-]	RecA splice inh 87 | GFP chromo cs 4.8
Cc1nnc(N/N=C/c2ccccc2O)n1N	RecA splice inh 75 | GFP chromo cs 12
N#C/C(=C\c1cccs1)c1nc2ccccc2[nH]1	none
Oc1cc(O)c2c(c1)O[C@H](c1ccc(O)c(O)c1)[C@H](O)C2	RecA splice inh 35.6 | GFP chromo cs inactive
Cc1cc(C(c2ccc(O)cc2)c2cc(C)c(O)cc2C)c(C)cc1O	RecA splice inh 33.1 | GFP chromo cs inactive
COc1ccc(NC(=O)Nc2ccc(O)c3ccccc23)cc1	RecA splice inh 67 (no result: GDH-TPI inh, FBA Mtb inh) | GFP chromo cs 4.3
CCC1=C/C(=C/c2sc3ccccc3[n+]2CC)CC(C)(C)C1	none (no result: GDH-TPI inh, FBA Mtb inh)
CCn1c2ccccc2c2cc(C3C(C#N)=C(N)Oc4n[nH]c(COC)c43)ccc21 (stereo not given)	RecA splice inh 77 | GFP chromo cs 10
NC(=O)C1CCN(c2ccnc(Cl)n2)CC1	none (no result: GDH-TPI inh, BJeLR lethal, FBA Mtb inh, RecA splice inh)
CCOC(=O)N1CCN(C(=O)C[C@H]2C[C@@]3(C(=O)OC)C(=C[C@H](C4CCCC4)O[C@@H]3C)N(Cc3ccc(Cl)cc3Cl)C2=O)CC1	none (no result: GDH-TPI inh, BJeLR lethal, FBA Mtb inh, RecA splice inh)
COc1ccc(CNC(=O)c2c(C)oc3c2C(=O)c2ccccc2C3=O)cc1	RecA splice inh 57.8 | GFP chromo cs 23.4
CCCCCc1c2c(cc(O)c1C(=O)O)OC(=O)c1c(cc(OC)cc1C(=O)CCCC)O2	RecA splice inh 31 (no result: PrPC TRFRET) | GFP chromo cs 12
NS(=O)(=O)c1ccc(N=Nc2ccc(O)c3ncccc23)cc1	none
COC(=O)[C@]12C[C@H](CC(=O)N3CCSCC3)C(=O)N(Cc3cccc4ccccc34)C1=C[C@H](COCc1ccccc1)O[C@@H]2C	none (no result: GDH-TPI inh, BJeLR lethal, FBA Mtb inh, RecA splice inh)
O=[N+]([O-])c1ccc(N2CCCC(C(F)(F)F)C2)c2ccncc12 (stereo not given)	RecA splice inh 33 | GFP chromo cs inactive
CC[n+]1c(/C=C2\C=C(C)CC(C)(C)C2)sc2ccccc21	RecA splice inh 47
CN(CCc1ccccn1)C(=O)c1ccc(Sc2ccccc2Cl)c([N+](=O)[O-])c1	none (no result: GDH-TPI inh, BJeLR lethal, FBA Mtb inh, RecA splice inh)
CC(=O)N1C[C@@H](CN2C(=O)CCC2=O)[C@@H]2C[C@H]1c1ccccc1N2C	none (no result: GDH-TPI inh, BJeLR lethal, FBA Mtb inh, RecA splice inh)
Cn1[nH]c(CSc2ccc(Cl)cc2)cc1=O	RecA splice inh 93 | GFP chromo cs 27
CCN(Cc1ccccc1)C(=O)C1CCCN(c2ncccn2)C1 (stereo not given)	none (no result: GDH-TPI inh, BJeLR lethal, FBA Mtb inh, RecA splice inh)
Cc1cccc(N(Cc2cc(=O)[nH]c3ccccc23)C(=O)CCl)c1	RecA splice inh 41.4 | GFP chromo cs 8.03
COc1ccc(-c2cc(=O)n(CCC#N)[nH]2)cc1	RecA splice inh 97 | GFP chromo cs 2
CCN(C(=O)COC(=O)c1ccc(Sc2ncn[nH]2)c([N+](=O)[O-])c1)c1ccccc1	none (no result: GDH-TPI inh, BJeLR lethal, FBA Mtb inh, RecA splice inh)
COC(=O)[C@]12C[C@H](CC(=O)N3CCSCC3)C(=O)N(CCc3ccc(OC)c(OC)c3)C1=C[C@H](C(C)C)O[C@@H]2C1CC1	none (no result: GDH-TPI inh, BJeLR lethal, FBA Mtb inh, RecA splice inh)
CCOC(=O)[C@]12CCCC=C1N(Cc1ccc(OC)cc1)C(=O)[C@@H]2CC(=O)NCCc1ccccc1OC	none (no result: GDH-TPI inh, BJeLR lethal, FBA Mtb inh, RecA splice inh)
Cc1ccc(-c2cc(C(=O)NN=Cc3cccc(OCc4ccccc4)c3)[nH]n2)cc1C	none (no result: GDH-TPI inh, BJeLR lethal, FBA Mtb inh, RecA splice inh)
CCc1nnc(NC(=O)c2nc(S(=O)(=O)Cc3cccc(C)c3)ncc2Cl)s1	RecA splice inh 75 | GFP chromo cs 16
CSc1nsc(SCC(=O)N2CCN(c3ccccc3)CC2)n1	FBA Mtb inh 135
Cc1ccc(C(=O)N/N=C/c2c[nH]c3ccccc23)o1	GDH-TPI inh 31.1
C#Cc1cccc(OC[C@@H](O)CN2CCC(C(O)(c3ccccc3)c3ccccc3)CC2)c1	none (no result: GDH-TPI inh, BJeLR lethal, FBA Mtb inh, RecA splice inh)
COc1ccc(/C=C2/C(=O)N(c3ccccc3)N=C2C)cc1	RecA splice inh 69 (no result: PrPC TRFRET) | GFP chromo cs 3.2
CC(Oc1ccc2c(-c3ccccc3)cc(=O)oc2c1)C(=O)NCc1ccccn1 (stereo not given)	none (no result: RecA splice inh)
Cc1ccc(CS(=O)(=O)c2ncc(Cl)c(C(=O)Nc3nnc(C(C)C)s3)n2)cc1	RecA splice inh 86 | GFP chromo cs 3.7
Cc1nnc(C)n1N=Cc1ccc(O)cc1O	none (no result: GDH-TPI inh, BJeLR lethal, FBA Mtb inh, RecA splice inh)
Cc1ccccc1C(=O)N1CCN(C(=O)C(=O)c2cccc(C(F)(F)F)c2)CC1	none (no result: GDH-TPI inh, BJeLR lethal, FBA Mtb inh, RecA splice inh)
Cn1c(SCC(=O)NCC2CCCO2)ncc(C(=O)Nc2ccccc2)c1=O (stereo not given)	RecA splice inh 45.5 | GFP chromo cs inactive
COc1ccc(/C=C2/C(=O)N(c3ccccc3)N=C2C)cc1OC	RecA splice inh 43 | GFP chromo cs 9
Cc1cc(=O)[nH]c(SCC(=O)Nc2cccc(C)c2C)n1	none (no result: GDH-TPI inh, BJeLR lethal, FBA Mtb inh, RecA splice inh)
Cc1[nH]c2ccccc2c1CCNC(=O)c1ccc2c(c1[N+](=O)[O-])C(=O)c1ccccc1C2=O	RecA splice inh 84 | GFP chromo cs 31
O=[N+]([O-])c1ccc(Cl)cc1Sc1nc2ccccc2o1	none
O=[N+]([O-])c1c(Nc2ccccn2)cc(Cl)c2nonc12	BJeLR lethal 111.8, RecA splice inh 87.1 | GFP chromo cs 2.11
COc1ccc(NC(=O)C(Cl)=C(Cl)Cl)cn1	none
CCOC(=O)CC[C@@]1(C(=O)OCC)C[C@@H](CC(=O)N2CCOCC2)C(=O)N2CCCC=C21	none (no result: GDH-TPI inh, BJeLR lethal, FBA Mtb inh, RecA splice inh)
COc1ccc(N(C)C(=O)c2cc3c(s2)-c2c(C)cccc2OC3)c(OC)c1	GDH-TPI inh 31.2, RecA splice inh 33.5 | GFP chromo cs inactive
